Here are results for 87 compounds from ChEMBL document CHEMBL4513135, “CO-ADD screening of IQOG CSIS (Spain) compounds”.

Structures are written as SMILES. Measured potencies and affinities stand elsewhere.

For test [1], the system named is Staphylococcus aureus. As to conditions: Concentration 32 ug.mL-1; ASSAY_TEST Inhibition of Bacterial Growth; detection method Absorption (OD600); MEDIA CAMHB; plate type 384well; NBS; CORNING #3640; time 18 hr.
In test [2] the test system is Escherichia coli. As to conditions: Concentration 32 ug.mL-1; ASSAY_TEST Inhibition of Bacterial Growth; detection method Absorption (OD600); MEDIA CAMHB; plate type 384well; NBS; CORNING #3640; time 18 hr.

As usually defined, the Inhibition is the drop in the measured response relative to a control, in per cent. As to `CC(=O)Oc1cccc(C=C2N=C(c3ccccc3)OC2=O)c1`, the Inhibition in test [1] amounted to 11%; in test [2], 13.2%.
For `COc1ccccc1C1C(C#N)=C(N)Oc2ccc3ccccc3c21` (centres undefined) the same measures were 38.4% and -7.08%.
For `COC(=O)C(C#N)=Cc1ccccc1` the same measures were 23.27% and 9.25%.
The corresponding values for `CCOC(=O)CCc1c[nH]c2ccccc12` are -15.79% and -15.2%.
Turning to `CSC1=NC2(CC2c2ccccc2)C(=O)N1` (centres undefined), the Inhibition in test [1] stood at 10.34%; in test [2] it was 2.43%.
The corresponding values for `CCOC(=O)C1=C(C)OC(N)=C(C#N)C1c1ccc(OC)c(OC)c1` (centres undefined) are 21.72% and -10.4%.
For `N#CC1(Br)C(=NBr)Oc2c(ccc3ccccc23)C1c1ccc([N+](=O)[O-])cc1` (centres undefined) the same measures were 36.89% and -19.6%.
The corresponding values for `C#CCN(C)Cc1cc2cc(OC)ccc2n1C` are 33.86% and -8.2%.
As to `COc1nc(N)c(C#N)cc1C#N`, the Inhibition in test [1] was 18.25%; in test [2] it was -3.66%.
`COc1ccc(C2c3c(nc4c(c3N)CCCC4)Oc3ccc4ccccc4c32)cc1OC` (centres undefined): the results for the Inhibition in test [1] and in test [2] were 3.78% and 13.42%, respectively.
The corresponding values for `O=C1OC(c2ccccc2)=NC1=Cc1ccccc1Cl` are 16.61% and 12.84%.
In the case of `NC(=O)c1cc2cc(OCc3ccccc3)ccc2[nH]1`, the values for the Inhibition in test [1] and in test [2] were 21.34% and -8.75%, respectively.
The corresponding values for `Cn1c(CO)cc2cc(OCCCC3CCN(Cc4ccccc4)CC3)ccc21` are 7.02% and -17.9%.
The corresponding values for `Cl.OCC1CCN(Cc2ccccc2)CC1` are 26.15% and 15.91%.
For `CC(C)(C)OC(=O)N[C@H]1CC[C@H](O)CC1` the same measures were 7.19% and -6.43%.
Turning to `CCOC(=O)C1=C(C)OC(N)=C(C#N)C1c1cccnc1` (centres undefined), the Inhibition in test [1] is -6.34%; in test [2] it was -11.43%.
On to `O=C1NC(=O)C(=Cc2ccccc2)N1`, for which the Inhibition in test [1] came to 16.19%; in test [2], 11.12%.
On to `Nc1nc(N)c(C=O)c(-c2ccccc2)c1C=O`, for which the Inhibition in test [1] turned out to be 3.38%; in test [2], 16.24%.
For `CC(C)CC(C)NNC(=O)c1cc2ccccc2[nH]1` (centres undefined) the same measures were -8.06% and -7.16%.
The corresponding values for `COc1ccc2cc(C3C(C(C)=O)=C(C)Oc4nc5c(c(N)c43)CCC5)c(Cl)nc2c1` (centres undefined) are 7.35% and 4.4%.
For `CC(=O)Oc1ccc(C=C2N=C(c3ccccc3)OC2=O)c(OC(C)=O)c1` the same measures were 7.39% and 7.35%.
For the compound `C#CCN(C)Cc1cc2cc(OCCCC3CCN(Cc4ccc(C#N)cc4)CC3)ccc2n1C`, the figures for the Inhibition in test [1] and in test [2] were 8.98% and -18.18%, respectively.
For `N#Cc1c(NC2CCC(Cc3ccccc3)CC2)nc(NC2CCN(Cc3ccccc3)CC2)c(C#N)c1-c1ccccc1` (centres undefined), the Inhibition in test [1] is on record as 4.21%; in test [2] it was -8.77%.
Consider `Cc1ccc(/C=C(\C#N)C(=O)c2ccccc2)cc1`, for which the Inhibition in test [1] was 25.42%; in test [2], 15.2%.
The corresponding values for `CCOC(=O)c1c(C)nc2nc3c(c(N)c2c1-c1ccccc1OC)CCCCC3` are 5.11% and -17.67%.
The corresponding values for `COc1ccc2c(ccn2C)c1` are 6.16% and 8.07%.
The corresponding values for `CCOC(=O)N/N=C/c1ccccc1` are -2.34% and -1.06%.
As to `CSC1=NC(=Cc2cn(C)c3ccccc23)C(=O)N1C`, the results for the Inhibition in test [1] and in test [2] were 3.9% and -1.24%, respectively.
The corresponding values for `N#Cc1c(N)nc2[nH]nc(N)c2c1-c1ccccc1` are 40.83% and -6.5%.
For `Cl.NC1(C(=O)O)CC1c1ccccc1` (centres undefined) the same measures were 12.81% and 11.66%.
The corresponding values for `COc1cc(C2C(C#N)=C(N)Oc3c2ccc2ccccc32)ccc1O` (centres undefined) are 50.2% and -13.64%.
With `C=C1CN(Cc2ccccc2)c2c(C#N)c(-c3ccccc3)c(C#N)c(=N)n21`, the Inhibition in test [1] is on record as 44.91%; in test [2] it was -0.81%.
For `C#CC[n+]1ccccc1N.[Br-]` the same measures were 6.4% and 12.69%.
The corresponding values for `C=C1CN(C)c2c(C#N)c(-c3ccccc3)c(C#N)c(=N)n21` are 11.22% and -20.05%.
On to `Cc1ccc(CNNC(=O)c2c[nH]c3ccccc23)cc1`, for which the Inhibition is recorded as -8.4% in test [1] and -3.7% in test [2].
The corresponding values for `c1ccc(-c2nc3c4cnn(-c5ccccc5)c4ncn3n2)cc1` are 14.04% and 8.07%.
For `CCOc1nc2nc3c(c(N)c2cc1C#N)CCCC3` the same measures were -2.29% and -2.83%.
For `CC1(C)OS(=O)(=O)C2=C1NC(N)=C(C#N)C2c1ccccc1` (centres undefined) the same measures were 8.23% and 10.42%.
Regarding `CCOC(=O)/C(C#N)=C\c1ccc([N+](=O)[O-])cc1`, the Inhibition in test [1] was found to be 32.65%; in test [2], 19.98%.
As to `Nc1c2c(nc3nc4ccccc4nc13)CCCC2`, the results for the Inhibition in test [1] and in test [2] were 36.81% and -11.07%, respectively.
As to `O=C(Cc1ccccc1)N/N=C/c1c[nH]c2ccccc12`, the Inhibition in test [1] is on record as 9.24%; in test [2], 17.46%.
The corresponding values for `C#CCNc1nc(N)c(C#N)c(-c2ccccc2)c1C#N` are 3.95% and 15.49%.
For `CCC(CC)NNC(=O)c1cc2ccccc2n1C` the same measures were 11.92% and 13.68%.
The corresponding values for `C#CCN(C)c1nc(NC2CCN(Cc3ccccc3)CC2)c(C#N)c(-c2ccccc2)c1C#N` are 0.44% and -3.84%.
Take `CC(=O)/C=C/C1CCN(Cc2ccccc2)CC1`: the Inhibition in test [1] is 28.47%; in test [2], -12.86%.
The corresponding values for `Cl.ClCCCN1CCCC1` are 23.18% and 5.15%.
With `CC(=O)CC(=O)N1[C@@H]2C[C@H]3CCC2(CS1(=O)=O)C3(C)C`, the Inhibition in test [1] stood at 27.16%; in test [2] it was 7.75%.
Take `Cl.Cl.Cn1c(CNc2ccccc2)cc2cc(OCCCC3CCN(Cc4ccccc4)CC3)ccc21`: the Inhibition in test [1] is listed as 21.22%; in test [2] it was -8.49%.
The corresponding values for `O=C(N/N=C/c1c[nH]c2ccccc12)C(c1ccccc1)c1ccccc1` are 7.26% and 7.64%.
For `CCOC(=O)c1c[nH]c2ccc(OC)cc12`, the values for the Inhibition in test [1] and in test [2] were 4.86% and 9.94%, respectively.
On to `O=C(O)/C(=C\c1ccccc1)NC(=O)c1ccccc1`, for which the Inhibition came out at 14.68% in test [1] and 10.16% in test [2].
For `COc1ccc(C=C2N=C(SC)N(C)C2=O)cc1` the same measures were -4.46% and 0.92%.
The corresponding values for `O=C(COc1ccc2ccccc2c1)NNCc1c[nH]c2ccccc12` are 3.31% and 7.68%.
For `N#CC1=C(N)Oc2c(ccc3ccccc23)C1c1ccccc1` (centres undefined) the same measures were 23.38% and -4.89%.
In the case of `COc1ccccc1C1C(C#N)=C(N)Oc2[nH]nc(C)c21` (centres undefined), the Inhibition stood at 9.32% in test [1] and 14.43% in test [2].
Regarding `CCOC(=O)c1c(C)[nH]c(=O)c(C#N)c1-c1ccccc1`, the Inhibition is 37.77% in test [1] and -18.87% in test [2].
The corresponding values for `COc1nc2ccccc2cc1C=O` are 17.37% and 18.39%.
The corresponding values for `Cc1ccc(C2c3c(nc4c(c3N)CCCC4)Oc3ccc4ccccc4c32)cc1` (centres undefined) are 10.92% and -5.39%.
The corresponding values for `CN(C)c1nc2nc3c(c(N)c2c(-c2ccccc2)c1C#N)CCCC3` are 5.71% and -1.51%.
Consider `NNC(=O)c1c[nH]c2ccc(OCc3ccccc3)cc12`, for which the Inhibition in test [1] was determined as 2.88%; in test [2], 0.02%.
For `COc1ccc2c(c1)cc(CN)n2C` the same measures were 13.26% and 5.66%.
For `C#CCN(C)c1nc(NCCCCC2CCN(Cc3ccccc3)CC2)c(C#N)cc1C#N` the same measures were 0.89% and -7.65%.
Take `CCOC(=O)c1cc2cc(OC)ccc2n1C`: the Inhibition in test [1] is -7.5%; in test [2], -9.48%.
For `CN1C/C(=C\Br)n2c1c(C#N)cc(C#N)c2=O` the same measures were 16.92% and -11.76%.
The corresponding values for `c1ccc(CNc2ncnc3c2cnn3-c2ccccc2)cc1` are 7.54% and 6.64%.
The corresponding values for `C#CCN(C)c1nc(NCCCC2CCN(Cc3ccccc3)CC2)c(C#N)cc1C#N` are 1.12% and -10.35%.
As to `CC1=NC(=Cc2ccccc2)C(=O)S1`, the Inhibition is 13.03% in test [1] and 9.12% in test [2].
The corresponding values for `N#Cc1c(-c2ccccc2)c2c(ccc3ccccc32)oc1=O` are 27.54% and 15.75%.
For `COc1ccc(C2C(C#N)=C(N)Oc3[nH]nc(C)c32)cc1` (centres undefined) the same measures were 4.82% and 6.91%.
For `Nc1n[nH]c2c1C(c1ccccc1)CC(=O)N2` (centres undefined) the same measures were 40.09% and -4.9%.
For the compound `Cn1c(C(=O)O)cc2ccccc21`, the Inhibition in test [1] worked out at 7.02%; in test [2], 5.49%.
For `Cc1ccc(CNNC(N)=O)cc1.Cl` the same measures were 4.52% and 6.79%.
Turning to `CC1=C(C(=O)O[C@@H]2C[C@@]3(C)CC[C@H]2C3(C)C)C(c2ccccc2)C(C#N)=C(N)O1` (some centres undefined), the Inhibition in test [1] is listed as -12.42%; in test [2] it was 16.17%.
For `CNCc1cc2ccccc2n1C.Cl` the same measures were 7.33% and 3.85%.
For the compound `O=C(N/N=C/c1c[nH]c2ccccc12)c1cc2ccccc2[nH]1`, the Inhibition in test [1] is 11.07%; in test [2] it was 9.94%.
For `N#CC1=C(N)NC(=O)CC1c1ccccc1` (centres undefined) the same measures were 34.44% and 4.14%.
For `Cc1nc(NCc2ccccc2)c2cnn(-c3ccccc3)c2n1` the same measures were 7.38% and 5.64%.
The corresponding values for `CCC(Cc1ccccc1)NNC(=O)c1cc2ccccc2[nH]1` (centres undefined) are -3.17% and -1.51%.
Consider `O=C1C=C(Nc2ccccc2)C(=O)N1c1ccccc1`, for which the results for the Inhibition in test [1] and in test [2] were 3.04% and 4.55%, respectively.
Take `COc1ccc(C2C(C#N)=C(N)Oc3ccc4ccccc4c32)cc1` (centres undefined): the Inhibition in test [1] is 37.68%; in test [2] it was -4.54%.
For `CCOC(=O)c1cc2c(N)c3c(nc2nc1C)CCCC3` the same measures were 8.67% and -8.78%.
In the case of `C#CCN(C)c1ncc(C#N)c(N)n1`, the figures for the Inhibition in test [1] and in test [2] were 39.34% and -4.49%, respectively.
The corresponding values for `COc1ccc(C2c3c(nc4c(c3N)CCCC4)Oc3ccc4ccccc4c32)cc1` (centres undefined) are 18.52% and 4.53%.
The corresponding values for `N#Cc1c(Cl)nc(N2CCCCC2)c(C#N)c1-c1ccccc1` are -12.16% and 17.72%.
For `Cn1ccnc1C1C2=C(CC(C)(C)CC2=O)Oc2nc3c(c(N)c21)CCCC3` (centres undefined) the same measures were 8.97% and -15.11%.
As to `Nc1c2c(nc3ccc([N+](=O)[O-])cc13)CCCC2`, the Inhibition in test [1] was found to be 53.1%; in test [2], 1.31%.
The corresponding values for `COc1ccc2c(c1)cc(C(=O)O)n2C` are 20.8% and -7.03%.
